pPAFAH FP inh: inhibitors of human plasma PAF acetylhydrolase (pPAFAH); recombinant pPAFAH, FP-rhodamine probe fluorescence polarization; AID 463082; inhibition, % at 3.39 µM; 330,000 tested, 1.5% active; Q13093;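 active means inhibition above the mean inhibition across the screen plus 3 SD, cut at about 25% in these data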;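 further: inhibitors block binding of the rhodamine activity-based probe so polarization drops; 0% = enzyme with DMSO and 100% = wells lacking pPAFAH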
PAFAH1B3 inh: PAFAH1B3 (human) inhibition; inhibition, % at 3.39 µM; Q15102; 340,000 tested, 0.28% active; AID 492972; recombinant PAFAH1B3, FP-rhodamine probe, fluorescence polarization;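 active means inhibition above the screen-wide average of all tested compounds plus 3 SD, cut at about 25% in these data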;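 further: 0% = enzyme with DMSO only and 100% = wells lacking PAFAH1B3 protein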
Fam108B counter: blocks mouse Fam108B hydrolase in RBBP9 counter-screen. recombinant Fam108B, FP-Rh probe fluorescence polarization. 300,000 tested, 0.33% active. inhibition, % at 9.51 µM;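 active means inhibition above the screen mean inhibition plus 3 SD, computed separately per campaign, cut at about 18% in these data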;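 further: inhibitors lower polarization as less probe binds the enzyme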
PME-1 inh: PME-1 (human) inhibition. Q9Y570. recombinant PME-1, FP-Rh probe fluorescence polarization. inhibition, % at 5.9 µM. 320,000 tested, 0.53% active. AID 2130;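 active means inhibition above the campaign mean of all compounds plus 3 SD, cut at about 26% in these data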;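 further: competitive labeling of PME-1 active site by serine hydrolase directed probe; 0% = PME-1 with DMSO and 100% = wells lacking PME-1 enzyme; inhibitors block probe labeling so polarization falls and inhibition rises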
Target sequence (Q9Y570 whole entry, looked up): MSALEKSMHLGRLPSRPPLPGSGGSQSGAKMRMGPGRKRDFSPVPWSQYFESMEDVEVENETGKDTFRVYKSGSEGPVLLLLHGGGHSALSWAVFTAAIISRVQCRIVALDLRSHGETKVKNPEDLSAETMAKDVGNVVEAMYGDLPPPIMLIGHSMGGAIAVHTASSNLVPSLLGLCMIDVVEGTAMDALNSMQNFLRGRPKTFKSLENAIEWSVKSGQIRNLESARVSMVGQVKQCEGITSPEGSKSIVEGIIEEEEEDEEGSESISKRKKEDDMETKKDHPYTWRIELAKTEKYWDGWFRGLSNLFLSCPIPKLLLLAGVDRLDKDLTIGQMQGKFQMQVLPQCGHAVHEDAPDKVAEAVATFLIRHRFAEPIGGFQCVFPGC
PAFAH1B2 FP inh: inhibitors of human PAFAH1B2; 340,000 tested, 1.2% active; recombinant PAFAH1B2, FP-rhodamine activity probe, fluorescence polarization; inhibition, % at 3.39 µM;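 active means inhibition above the mean of all tested compounds plus 3 SD, cut at about 24% in these data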;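 further: 0% = enzyme with DMSO and 100% = wells lacking PAFAH1B2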
PAFAH2 FP inh: PAFAH2 (human) inhibition; inhibition, % at 3.39 µM; Q99487; recombinant PAFAH2, FP-rhodamine activity probe, fluorescence polarization; 340,000 tested, 0.99% active;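 active means inhibition above the mean over all tested compounds plus 3 SD, cut at about 30% in these data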;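 further: inhibitors block probe labeling of enzyme so polarization drops; 0% = enzyme with DMSO and 100% = wells lacking PAFAH2 protein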
PAFAH1B3 conf FP: PAFAH1B3 (human) inhibition, confirmed; 390 tested, 30% active; inhibition, % at 3.39 µM; shares compounds with PAFAH1B3 inh; recombinant PAFAH1B3, FP-Rh activity-based probe, fluorescence polarization;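 active means average inhibition over triplicate runs above the hit cutoff set in the earlier primary screen, cut at about 25% in these data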;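 further: 0% = enzyme with DMSO and 100% = wells lacking PAFAH1B3 protein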
Numbers without * were called inactive; nt = not tested or not shown. Sampled rows, rich in hits. Any-hit rate of the full collection: about 2.8%.

SMILES	pPAFAH FP inh	PAFAH1B3 inh	Fam108B counter	PME-1 inh	PAFAH1B2 FP inh	PAFAH2 FP inh	PAFAH1B3 conf FP
COc1ccc(CNC(=O)c2[nH]c(C)c(C(C)=O)c2C)cc1	-2	0	0	-2	3	-3	nt
CC(=O)N(C1=C(Cl)C(=O)c2ccccc2C1=O)C1CCCCC1	1	33*	4	9	4	5	18
O=C(NN=c1c(=O)c2ccccc2c1=O)c1ccccc1	-1	38*	4	7	2	3	32*
CN1CCCc2cc(C=O)ccc21	1	5	-1	4	10	6	nt
Fc1ccccc1C1CC(c2ccco2)=Nc2ccccc2S1 (configuration not stated)	7	11	1	0	5	8	nt
COc1ccc(/C=C(/NC(=O)c2ccco2)C(=O)N2CCCCCC2)cc1OC	0	0	3	-1	-4	9	nt
COc1cc(C(Nc2ccc(S(=O)(=O)NCC3CCCO3)cc2)C(=O)NC(C)(C)C)cc(OC)c1OC (configuration not stated)	-2	2	0	0	3	1	nt
COc1ccccc1NS(=O)(=O)c1cccc(C(=O)NCC(c2ccc(F)cc2)N2CCOCC2)c1 (configuration not stated)	6	32*	3	13	2	-2	9
CNC(=O)c1[nH]nc2c1CCc1cc(OC)ccc1-2	0	28*	2	1	15	29	9
Nc1ccc2nn(-c3ccc(F)cc3)nc2c1	5	28*	2	-3	1	6	11
Cc1c(NC(=O)COC(=O)c2cccn2C)c(=O)n(-c2ccccc2)n1C	6	7	nt	nt	5	0	nt
CCc1ccc(NC2=CC(=O)C(=O)c3ccccc32)cc1	nt	59*	nt	nt	9	18	37*
CC(NC(=O)c1cccc(S(=O)(=O)N2CCc3ccccc32)c1)c1ccco1 (configuration not stated)	-2	-2	nt	5	1	-6	nt
O=C(Nc1ccc(-c2nc3ccccc3o2)cc1)c1ccc(N2C(=O)C3C4C=CC(C4)C3C2=O)cc1 (configuration not stated)	-15	-22	-36	-42	-9	-22	nt
O=Cc1ccc(O)c2ncccc12	nt	29*	nt	nt	10	10	25
COc1ccc(CCNC2=C(Cl)C(=O)N(CCc3ccccc3)C2=O)cc1OC	5	3	-2	-2	1	3	nt
Cc1cc(C)nc(N2CCC(C(=O)Nc3ccc(Oc4ccccc4)cc3)CC2)n1	-2	108*	6	7	2	5	10
CCOc1ccccc1/C=C/c1nc2ccccc2[nH]c1=O	nt	28*	nt	nt	6	1	7
NC(=O)c1ccsc1NC(=O)COC(=O)/C=C/c1ccccc1[N+](=O)[O-]	13	8	nt	nt	5	15	nt
O=C(Cc1ccc(Nc2nc3ccc(Br)cc3[nH]2)cc1)NCCc1cccs1	19	20	14	24	12	12	nt
CC(C)c1ccc(OCC(=O)NNC(=S)NC(=O)c2ccco2)c(Br)c1	9	27*	2	9	18	8	9
O=C(N/N=C/c1ccccc1O)NC12CC3CC(CC(C3)C1)C2	5	26*	0	7	6	5	21
CCCCn1c(N)c(N(CCOC)C(=O)CN(C)S(=O)(=O)c2ccc(C)cc2)c(=O)[nH]c1=O	3	5	-2	2	4	-4	nt
O=C(COC(=O)/C=C/c1ccc(C(F)(F)F)cc1)NCC1CCCO1 (configuration not stated)	8	-1	0	-1	0	10	nt
CC(C)CCN(C(=O)CCSc1ccc(F)cc1)c1c(N)n(Cc2ccccc2)c(=O)[nH]c1=O	1	-2	-1	0	-5	-2	nt
COc1cc(CCNC2=CC(=O)c3ncccc3C2=O)ccc1O	nt	35*	nt	nt	11	13	22
O=C1N/C(=C\c2ccc(O)cc2)C(=O)c2ccccc21	3	33*	9	15	10	3	25
COc1ccc(/C=C/C(=O)NC(=S)Nc2cc([N+](=O)[O-])ccc2O)cc1OC	18	35*	17	-12	18	9	31*
Cc1ccc(-n2c(C)cc(C(=O)NS(=O)(=O)c3ccc(C)cc3)c2C)cc1	10	52*	-2	1	9	2	36*

Source: PubChem BioAssay
